Shown are actives, neighbours in structure and some others; about 3.5% of the full set was active somewhere.
KCNK3 block – human KCNK3 channel inhibitors, primary screen, CHO cells, FluxOR thallium flux, B-score. Potassium channel subfamily K member 3 (Homo sapiens), O14649. FluxOR fluorescence; hits give low values. B-score at 10 µM. 0.84% of 340,000 active. AID 602410, 2012;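 active = B-score under library mean minus 4 SD, starting fluorescence ratio at most library mean plus 5 SD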;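 also: more negative B-score means stronger inhibition of thallium flux through KCNK3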
ANO1 activ – TMEM16A chloride channel activators or potentiators, primary screen, cell-based, HTS; B-score at 10 µM; HEK293 TMEM16A/YFP-H148Q/I152L, iodide quench fluorescence; hits give low values; 0.3% of 340,000 active;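 active = fluorescence-ratio B-score plate-corrected deviation score at least 3 library SD below zero, with starting fluorescence score within 5 deviations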;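 also: channel opened by trigger with iodide after compound preincubation; score built on the fluorescence ratio of max minus min over baseline; more negative score means more quench and so TMEM16A activation or potentiation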
Kir21 inh – inhibitors of mouse Kir2.1 inward-rectifier potassium channel; Inward rectifier potassium channel 2 (Mus musculus), P35561; HEK293-Kir2.1, FluxOR thallium flux fluorescence; hits give low values; B-score at 10 µM; 0.85% of 310,000 active; AID 1672, 2009;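 active = fluorescence ratio B-score at or below minus 3 SD of library scores, with starting-brightness B-score within 2 SD, cut at about -4.2 in these data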;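 also: channel flux triggered by added potassium and thallium sulfate stimulus; B-score of peak minus minimum fluorescence over baseline after thallium stimulus; more negative B-score means stronger Kir2.1 block with less thallium influx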
Target sequence (P35561 whole entry, looked up): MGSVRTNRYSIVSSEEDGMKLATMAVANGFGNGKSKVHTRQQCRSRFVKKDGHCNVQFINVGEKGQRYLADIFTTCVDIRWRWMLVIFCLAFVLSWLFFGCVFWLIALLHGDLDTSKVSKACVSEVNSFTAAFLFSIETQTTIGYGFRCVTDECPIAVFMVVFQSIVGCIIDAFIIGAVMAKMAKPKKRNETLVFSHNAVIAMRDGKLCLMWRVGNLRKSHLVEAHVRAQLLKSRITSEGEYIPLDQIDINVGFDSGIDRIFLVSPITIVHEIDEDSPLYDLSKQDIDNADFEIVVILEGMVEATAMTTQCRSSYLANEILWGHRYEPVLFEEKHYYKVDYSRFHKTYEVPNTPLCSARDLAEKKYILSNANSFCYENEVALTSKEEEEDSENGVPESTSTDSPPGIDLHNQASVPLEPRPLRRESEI
TMEM16A inh – TMEM16A chloride channel inhibitors, primary screen, cell-based, HTS | HEK293 TMEM16A/YFP iodide influx fluorescence, ionomycin | normalized B-score (activity score, 25-100; higher = stronger inhibition) at 10 µM | 1.2% of 310,000 active | AID 588511, 2011;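 active = ratio plate-corrected score three or more library SD toward inhibition, starting fluorescence score within five deviations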;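 also: score derived from kinetic fluorescence span divided by baseline fluorescence per well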
KCNK9 block – KCNK9 potassium channel inhibitors, primary screen, HEK293 cells, thallium flux; Potassium channel subfamily K member 9 (Homo sapiens), Q9NPC2; FluxOR thallium flux fluorescence; hits give low values; B-score at 10 µM; 1.2% of 310,000 active; AID 488922, 2010;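 active = ratio B-score over 3 SD below the library mean, with starting fluorescence within 5 SD of its mean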;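 also: negative B-score means less thallium flux so channel inhibition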
KCNK9 inh conf – KCNK9 potassium channel inhibitors, confirmation, HEK293 cells, thallium flux, duplicate. inhibition, % at 10 µM. 43% of 4,900 active. shares compounds with KCNK9 block. FluxOR thallium flux fluorescence. AID 492992, 2010;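 active = thallium signal inhibited by more than 5 SD of the compound-free buffer control wells, on both duplicate plates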;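 also: 0% = assay buffer control wells without compound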
Kir2-1 spec – mouse Kir2.1 channel inhibition, confirmation, selectivity assay for KCNK9 modulator project, cell-based, HEK293, thallium flux; inhibition, % at 10 µM; Kir2.1 cells, FluxOR thallium flux fluorescence; 4% of 4,900 active; AID 492993, 2010; shares compounds with KCNK9 block;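 active = thallium signal drop more than 5 SD beyond the mean of the no-compound control wells, seen in both duplicate plates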;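 also: signal is fluorescence rise after thallium addition divided by baseline fluorescence; plate controls were assay buffer only for no effect and full block by chlorpromazine control for full effect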
KCNK9 uninduced – thallium flux in non-induced HEK293 cells, confirmation, counter-screen for KCNK9 inhibitor project, cell-based, second counter screen, non-induced KCNK9-HEK293; shares compounds with KCNK9 block; inhibition, % at 10 µM; AID 492997, 2010; 40% of 4,900 active; FluxOR thallium flux;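 active = thallium signal drop beyond 5 SD of the untreated control mean, on both duplicate plates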;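 also: plate controls were buffer only IC0 wells for no effect and SID17386958 at its maximal inhibitory level for full effect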
Active calls of the source: *; i = inactive; · = no result shown.

SMILES	KCNK3 block	ANO1 activ	Kir21 inh	TMEM16A inh	KCNK9 block	KCNK9 inh conf	Kir2-1 spec	KCNK9 uninduced
CCN(CC)C(=O)CSc1nc(-c2cccs2)cc(-c2cccs2)c1C#N	i	i	-0.26	i	-9.78*	62.5%*	i	68.0%*
O=C(CCc1ccc(Oc2cc([N+](=O)[O-])cc([N+](=O)[O-])c2)cc1)N1CCCCCC1	i	i	0.02	i	-10.1*	46.0%*	i	i
COc1ccc2cc(C(=O)C3CCCN(Cc4cccc(C)n4)C3)ccc2c1 (stereo not drawn)	i	i	-2.45	i	i	·	·	·
O=C(Cc1ccsc1)N1CCN(S(=O)(=O)c2ccccc2F)CC1	i	i	·	·	·	·	·	·
Cc1cc(NC(=O)Cn2nc(-c3cccs3)ccc2=O)cc(C)c1Br	i	i	-0.4	i	-8.28*	36.5%*	i	26.0%*
O=C(Nc1ccccc1N1CCCC1)c1ccccc1F	i	i	1.74	i	i	·	·	·
O=C(c1ccc(Cl)cc1)n1c(NCc2ccccc2)n[nH]c1=S	i	i	-0.24	i	i	·	·	·
CS(=O)(=O)Nc1nc2n(n1)C(c1ccc(F)cc1)CC(c1ccccc1)N2 (stereo not drawn)	i	i	-1.23	i	i	·	·	·
Cc1ccc(NC(=O)CSCC(=O)NCCc2ccccc2)cc1	i	i	-0.39	i	i	·	·	·
c1ccc(C2CCC3(CC2)Oc2ccccc2C2CC(c4cccnc4)=NN23)cc1 (stereo not drawn)	·	·	-0.63	i	-9.29*	49.5%*	i	41.0%*
CCOc1ccc(C=O)cc1CN1CCCCC1	i	i	1	i	i	·	·	·
O=c1[nH]c(N2CCCCC2)nc2ncn(Cc3ccccc3)c12	i	i	-0.35	i	i	·	·	·
O=[N+]([O-])c1cc(S(=O)(=O)Nc2ccccc2)ccc1NCc1cccnc1	i	i	-1.44	i	i	·	·	·
O=c1c2ccccc2ncn1CCCSc1ccccc1	i	i	1.78	i	i	i	i	29.5%*
COc1ccc(-c2nn(-c3ccccc3F)cc2CNCCn2nc(C)cc2C)cc1	i	i	-0.98	i	i	i	i	i
N#C/C(=C/c1ccc(N2CCOCC2)o1)c1ccc(Cl)cc1	i	i	0.2	i	-10.4*	74.0%*	37.5%*	79.5%*
CSc1ccc(CC(=O)N2CCC(n3nccc3NC(=O)C3CC3)CC2)cc1	i	i	0.46	i	i	·	·	·
Cc1sc(NC(=O)c2ccccc2)c(C(=O)c2ccccc2)c1C	i	i	2.27	i	i	i	i	i
O=C(NCc1ccccc1)C1=C[C@H](c2ccc3c(c2)OCO3)C[C@H](OCCCCO)O1	i	i	0	i	i	i	i	i
CC1=NN(C(N)=S)C(=O)C1N=Nc1cccc(Cl)c1C (stereo not drawn)	i	i	0.2	i	i	i	i	i
CC1(C)C2CCC1(CS(=O)(=O)Nc1ccccc1)C(=O)C2 (stereo not drawn)	i	i	-0.34	i	i	·	·	·
CCc1c(C)nc2cc(-c3cccc(Br)c3)[nH]n2c1=O	i	i	1.25	i	i	·	·	·
O=C(Nc1ccc(F)cc1)N(Cc1cccs1)Cc1cc2cc3c(cc2[nH]c1=O)OCO3	i	i	-1.12	i	-10.8*	i	i	42.5%*
CN(Cc1cnn(-c2ccc(F)cc2)c1)Cc1nc(Cc2ccccc2)no1	i	i	0.04	i	i	i	i	i
O=C(N/N=C/c1ccccc1)c1ccc(CN2C(=O)c3cccc4cccc2c34)cc1	i	i	-1.35	i	i	·	·	·
SMILES	KCNK3 block	ANO1 activ	Kir21 inh	TMEM16A inh	KCNK9 block	KCNK9 inh conf	Kir2-1 spec	KCNK9 uninduced
CCCCc1ccc(-c2ccc(Br)cc2)nc1	i	i	-1.62	i	i	i	i	i
CCn1c(SCC(=O)c2cc(C)ccc2C)nc2cc(S(=O)(=O)N3CCOCC3)ccc21	i	i	-2.63	i	i	i	i	i
S=C(c1ccc(-c2cc(Cl)ccc2Cl)o1)N1CCCCC1	i	i	-1.13	i	-11.8*	46.5%*	i	41.5%*
CCCCCC(=O)O[C@]1(C(C)=O)CC[C@H]2[C@@H]3CCC4=CC(=O)CC[C@]4(C)[C@H]3CC[C@@]21C	-10*	i	0.01	i	-13.2*	66.0%*	i	45.0%*
COc1cc(/C=C/C(=O)OCC(=O)N2CCC(Cc3ccccc3)CC2)ccc1O	i	i	-0.11	i	i	i	i	i
COc1ccc(/C=C2\CCC/C(=C\c3ccc(OC)c(OC)c3OC)C2=O)c(OC)c1OC	i	·	-0.12	·	i	i	i	i
CN(Cc1cc(-c2ccccc2)on1)C(=O)c1cc(COc2c(F)cccc2F)on1	i	i	-0.92	i	-12.7*	66.5%*	i	29.5%*
Cc1cccc(-c2cc3nc4c(c(N5CCOCC5)n3n2)CCCC4)c1	i	i	-1.22	i	i	·	·	·
N#Cc1c(Sc2ncc(C(F)(F)F)cc2Cl)nsc1C/C=N\OCc1ccccc1Br	i	i	-1.88	i	i	i	i	i
CC1CCCCC1NC(=O)CSc1nnc(COc2ccc(Cl)cc2)o1 (stereo not drawn)	i	i	0	i	i	·	·	·
CCCC/C=C/C(NC(=O)CCc1ccccc1)c1ccccc1 (stereo not drawn)	i	i	0.22	i	-10*	47.5%*	i	35.0%*
C=CCc1cc(Cl)ccc1OCCN(C)C	i	i	-0.08	i	i	·	·	·
COc1ccc(CN(Cc2ccc(C(=O)O)cc2)C(=S)Nc2cccc(C)c2)cc1OC	i	i	1.2	i	i	·	·	·
COc1ccc(S(=O)(=O)N2CCN(c3cccc(C)c3C)CC2)cc1	i	i	1.38	i	i	i	i	i
COc1ccc(/C=C2\SC(=S)N(C(Cc3ccccc3)C(=O)O)C2=O)cc1 (stereo not drawn)	i	i	0.32	·	i	i	i	i
Cc1ccc(C(=O)Nc2cccnc2Oc2ccc(Cl)cc2)cc1	i	i	-1.41	i	i	·	·	·
